# Test results from PubChem BioAssay (EPA / NIEHS).
# Calls of active or inactive are those of the source. Rule for the calls: active = hit-call score of the fitted dose curve at least 0.9, where 1 is the maximum; inactive = score below 0.9.
# Test: IUF_NPC1_viability_72hr: Viability Assessment at 72 hours in the Leibniz Research Institute for Environmental Medicine (IUF) Neural Progenitor Cell Proliferation Assay (NPC1) (AID 2284209)
# Protocol: IUF_NPC1 is a cell-based, multiplexed assay that uses hNPC, a human primary neural progenitor cells, with measurements taken at 72 hours after chemical dosing in a 96-well plate. Human neural progenitor cells (hNPC) are generated from human fetal brain cortex at gestational week (GW) 16-19. Grown in suspension culture and under proliferative conditions (proliferation media and growth factors), these cells represent neural progenitor cell proliferation. In the NPC1 assay, hNPC's are exposed to the test compound for 72h. Cell proliferation is assessed as an increase in sphere area using automated phase contrast imaging and as incorporation of Bromodeoxyuridine (BrdU) during DNA synthesis using a luminescence-based cell proliferation ELISA. In parallel, the cell viability is assessed using an alamar blue viability assay and the cytotoxicity using a lactate dehydrogenase dependent membrane integrity assay.IUF_NPC1_viability_72hr is one of 4 assay components measured from the IUF_NPC1 assay. It is designed to measure cell viability assessed as mitochondria-dependent reduction of resazurin to resorufin using the alamar blue cell viability assay. Viability is measured as a fluorescence signal (relative fluorescence unit) in a multiplate reader. Data from the IUF_NPC1_viability component was analyzed at the endpoint IUF_NPC1_viability in the positive analysis fitting direction relative to DMSO as the negative control and baseline of activity. Using a type of viability reporter, gain or loss-of-signal activity can be used to understand viability effects.
# After the cell expansion period, the cells are cultured for up to four weeks in which they are passaged every week. Between one to three days after passaging, depending on the size chosen for passaging, spheres at a size of 0.3 mm are used in the assay. For the assessment of neural progenitor cell proliferation, the spheres are plated in poly-Hema coated 96-well U-bottom plates filled with proliferation medium containing growth factors (EGF and FGF). One 0.25 - 0.35 mm big sphere is plated in the middle of each well. Within 3 days NPCs proliferate and grow in size. Cultivation during the test method is performed at 37C and 5% CO2 at a pH of 7.2-7.6. As a positive control, spheres are cultivated in the absence of growth factors (EGF and FGF), which dramatically reduces proliferation. Exposure starts on the plating day (day 0) and is continued over three days, without chemical renewal, until the experiment is terminated. The assay is terminated by the assessment of cell viability, cytotoxicity, and proliferation by BrdU. All endpoints are generated from the same experimental run and from each well/sphere in the 96-well plate.
Compound,outcome,AC50
O=S(=O)(O)C(F)(F)C(F)(F)C(F)(F)C(F)(F)C(F)(F)C(F)(F)C(F)(F)C(F)(F)F,inactive,–
CC(C)N(C(=O)COc1nnc(C(F)(F)F)s1)c1ccc(F)cc1,inactive,–
O=S1OCC2C(CO1)C1(Cl)C(Cl)=C(Cl)C2(Cl)C1(Cl)Cl (stereo not drawn),–,2.63 µM (active)
O=C(O)C(F)(F)C(F)(F)C(F)(F)C(F)(F)C(F)(F)C(F)(F)C(F)(F)F,inactive,–
CC[C@H](C)[C@H]1O[C@]2(C=C[C@@H]1C)C[C@@H]1C[C@@H](C/C=C(\C)[C@@H](O[C@H]3C[C@H](OC)[C@@H](O[C@H]4C[C@H](OC)[C@@H](O)[C@H](C)O4)[C@H](C)O3)[C@@H](C)/C=C/C=C3\CO[C@@H]4[C@H](O)C(C)=C[C@@H](C(=O)O1)[C@]34O)O2 (tested in a mixture with another compound),inactive,–
O=C(O)COc1ccc(Cl)cc1Cl,inactive,–
O=[N+]([O-])/N=C1\NCCN1Cc1ccc(Cl)nc1,inactive,–
CC1(C)C(C=C(Cl)Cl)C1C(=O)OC(C#N)c1ccc(F)c(Oc2ccccc2)c1 (stereo not drawn),inactive,–
CNC(=O)CSP(=S)(OC)OC,inactive,–
COP(=O)(OC)OC=C(Cl)Cl,–,91.4 µM (active)
CCC(C)(C)C(=O)OC1=C(c2ccc(Cl)cc2Cl)C(=O)OC12CCCCC2,inactive,–
CC1(c2ccc(Oc3ccccc3)cc2)OC(=O)N(Nc2ccccc2)C1=O (stereo not drawn),inactive,–
COP(=S)(OC)Oc1ccc([N+](=O)[O-])cc1,inactive,–
